# PMC4552634, “A New Set of Chemical Starting Points with Plasmodium falciparum Transmission-Blocking Potential for Antimalarial Drug Discovery” (PLoS ONE, 2015)
# Out of some 13,000 compounds screened, about 3,200 (25%) showed an effect of 50% or more. This is one part of the list.
# System: P. falciparum stage V gametocytes
# Set-up: BacTiter-Glo ATP luminescence viability of purified stage V gametocytes in 384-well plates, per cent inhibition versus DMSO
# Conditions: 48 h, 5 µM; inhibitor
row,Compound,% Inhibition
1,N#Cc1ccc(N[C@@H](CC2CCCCC2)C(=O)Nc2ccc(-c3ccccc3)cc2)c2ccccc12 [TCMDC-136629],57.71%
2,CCOc1cc(C(=O)NCC2CCN(CC3CCCCC3)CC2)ccc1-c1nc2ccc(Cl)cc2[nH]1 [TCMDC-140914],-32.49%
3,O=c1c2ccccc2nc(/C=C/c2ccc([N+](=O)[O-])cc2)n1-c1ccccn1 [TCMDC-125664],33.94%
4,CC(C)CNCc1ccc(-c2cccc(CN(C(=O)CCC3CCCC3)C3CCN(Cc4ccccc4)CC3)c2)cc1 [TCMDC-140551],80.54%
5,CCOC(=O)c1ccc(OCCCCCCOc2ccc(Br)cc2)cc1 [TCMDC-131409],4.056%
6,CCNC(=O)c1ccc2c(c1)c(C)c(C)n2Cc1ccc(F)cc1 [TCMDC-124754],32.09%
7,Cc1cc(O)c2c3c1C(=O)C=C1C3c3c(c(O)cc(O)c3C(=O)C1(C)C)C2=O (stereo not drawn) [TCMDC-132049],13.87%
8,O=C(O)C(F)(F)F.O=C1CCCN1CCCNCc1ccc(-c2ccc(-c3nc4cc(C(F)(F)F)ccc4[nH]3)s2)cc1 [TCMDC-132764],-35.61%
9,NC1=NC(CCc2ccccc2)N(c2ccccc2)C(N)=N1 (stereo not drawn) [TCMDC-131292],10.89%
10,CO/C(=C\C=C\c1cc2cc(Cl)c(Cl)cc2[nH]1)C(=O)NCCCN1CCN(C2CCCCC2)CC1 [TCMDC-139296],-42.38%
11,CN(C)c1ccc(-c2csc(C(=O)NC3CCCCN(CCC(C)(C)C)C3)c2)cc1 (stereo not drawn) [TCMDC-134487],-62.75%
12,CC(C)(C)c1ccc(CNCCOc2ccc(Nc3nnc(-c4ccc(-c5ncc[nH]5)cc4)o3)c3ccccc23)cc1 [TCMDC-138667],-26.34%
13,COC(=O)c1cccc(CNCc2ccc(-c3ccc(-c4nc5cc(F)ccc5[nH]4)cc3)cc2)c1.O=C(O)C(F)(F)F [TCMDC-132953],44.17%
14,Clc1ccc(OCc2ccccc2)c(Cc2ccc(-c3nc4ccncc4[nH]3)o2)c1 [TCMDC-136651],10.18%
15,COc1cc(NC2=NS(=O)(=O)c3cc(Cl)ccc3N2C)cc(OC)c1OC [TCMDC-134208],87.41%
16,CCCCSc1nc2c(c(=O)n1Cc1ccco1)C1(CCCCC1)Cc1ccccc1-2 [TCMDC-123896],-14.5%
17,COc1ccccc1-c1csc(C(=O)NCC2CCN(Cc3ccc(C(C)C)cc3)C2)c1 (stereo not drawn) [TCMDC-134510],-33.71%
18,O=C(NC1CCN(Cc2ccccc2O)C1)c1ccc(-c2ccccc2)cc1 (stereo not drawn) [TCMDC-141747],74.99%
19,NS(=O)(=O)c1ccc(CNc2ccc3ncc(-c4ccc(OC(F)(F)F)cc4)n3n2)cc1 [TCMDC-136685],61.81%
20,O=C(NC1CCN(Cc2ccccc2)CC1)c1csc2nc(-c3ccc(Cl)cc3)cn12 [TCMDC-133071],-8.625%
21,CS(=O)(=O)Cc1ccc(Nc2nccc(NC3CCN(c4nccc(C(F)(F)F)n4)CC3)n2)cc1 [TCMDC-134397],7.117%
22,Cc1[nH]c(C)c(-c2ccc(-c3ccccc3)nc2)c(=O)c1Br [TCMDC-136158],42.67%
23,Cn1nc(-c2ccc(CN[C@@H]3CCc4ccc(O)cc43)cc2)c2cnc(NCCCN3CCCC3)nc21 [TCMDC-135037],45.21%

row,Compound,% Inhibition
1,O=C(c1cc(-c2cccs2)[nH]n1)N1CCN(S(=O)(=O)c2ccc(Cl)s2)CC1 [TCMDC-124701],26.12%
2,CCCCCCCCN1CCN(CCCCCCNc2c3ccccc3nc3ccccc23)CC1 [TCMDC-138015],122.1%
3,COc1ccc2nccc([C@@H](O)CN3CCC(NCc4cc5ccc(Cl)cc5[nH]4)CC3)c2c1 [TCMDC-140694],96.18%
4,O=C(NC(Cc1ccccc1)C(=O)O)c1cc(=O)c2ccccc2o1 (stereo not drawn) [TCMDC-131318],3.006%
5,COc1ccc2nccc([C@@H](O)CN3CCC(NC(=O)c4cc5ccccc5[nH]4)CC3)c2c1 [TCMDC-140780],-18.21%
6,O=C1COC2(CN1C1CCN(Cc3ccc(O)c(Cl)c3)C1)c1ccccc1-c1ccccc12 (stereo not drawn) [TCMDC-136342],-3.473%
7,c1cc(CN2CCCCC2)cc(-c2ccc(-c3nc4ccccc4[nH]3)cc2)c1 [TCMDC-133890],-8.246%
8,CCN(CC)C(=O)C1CCN(C(C(=O)N2CCN(CC(=O)N3CCCC3)CC2)c2cc3ccccc3o2)CC1 (stereo not drawn) [TCMDC-141126],-9.75%
9,COc1ccc(CNCc2ccc(F)cc2)cc1-c1ccc(OC)c(S(=O)(=O)NCCN2CCCC2)c1 [TCMDC-132295],107%
10,CC1CCN(Cc2ccc(NC(=O)c3cc4ccc5cccnc5c4[nH]3)cc2)CC1 [TCMDC-125282],-44.42%
11,CC(=O)c1c[nH]c(C(=O)Nc2ccc(-c3cn4ccccc4n3)cc2)c1 [TCMDC-124599],36.18%
12,OC(CNCc1ccccc1OCc1ccccc1)c1cc(C(F)(F)F)cc(C(F)(F)F)c1 (stereo not drawn) [TCMDC-140300],-49.16%
13,COc1ccc(CN(C)Cc2cc(C(C)C)c(C)cc2O)cc1F [TCMDC-124597],-22.84%
14,COc1cc(NCCCNCc2cn(Cc3cc(Br)cc(Br)c3)c3ccccc23)nc2ccccc12 [TCMDC-140677],108.1%
15,COc1ccc(CNc2nc(NCCc3ccccc3)c3cc(OC)c(OC)cc3n2)cc1OC [TCMDC-132019],85.76%
16,C=CCn1c(Sc2ccc(C#N)c([N+](=O)[O-])c2)nnc1-c1cccc(Cl)c1 [TCMDC-135595],80.55%
17,CC(C)(CNC(=O)C1CCN(CCOCc2ccccc2)CC1)c1nc(-c2ccc(Cl)c(O)c2)c(-c2ccncc2)[nH]1 [TCMDC-141122],-51.1%
18,Oc1ccc(CCNc2nc(NCCCOc3ccccc3-c3ccncc3)nc(N3CCNCC3)n2)cc1 [TCMDC-134138],16.05%
19,Cc1noc(-c2ccc3c(c2)CCN(CCC2CCC(NC(=O)/C=C/c4ccc(F)cc4)CC2)CC3)n1 (stereo not drawn) [TCMDC-139865],-60.69%
20,Nc1c2ccccc2nc2ccc(Cl)cc12 [TCMDC-132029],93.03%
21,O=C(N[C@@H](Cc1ccccc1)C(=O)NC1CCCCCC1)c1ccc(O)c(-c2cccc(C(F)(F)F)c2)c1 [TCMDC-140813],18.86%
22,Cc1ccc(CNC(=O)[C@H](Cc2ccccc2)Nc2cc(C)nc(NCC3CCCCC3)n2)cc1 [TCMDC-134932],-13.97%
23,COc1cccc(-c2cccc(-c3ccc(NC(=O)c4ccc([N+](=O)[O-])o4)cc3)n2)c1 [TCMDC-124806],99.55%

row,Compound,% Inhibition
1,CCN(CC)c1ccc(C(c2ccc(N(CC)CC)cc2)c2cccc([N+](=O)[O-])c2)cc1 [TCMDC-131244],-3.754%
2,CCOc1ccc(C(C)NC(=O)c2cc(Cl)ccc2OC)cc1OCC (stereo not drawn) [TCMDC-125016],67.36%
3,OC(CNc1ccnc(Nc2ccc(Cl)cc2)n1)c1ccccc1C(F)(F)F (stereo not drawn) [TCMDC-136579],19.1%
4,CCCC[C@@H](C(=O)NCc1ccccc1C(F)(F)F)N1C(=O)CCC1C(=O)Nc1ccc([N+](=O)[O-])cc1 (stereo partly drawn) [TCMDC-141409],20.34%
5,COCC(C)n1c(SCC(=O)Nc2cc(C(F)(F)F)ccc2Cl)nc2ccccc2c1=O (stereo not drawn) [TCMDC-125436],2.32%
6,N#Cc1cc(C(=O)c2cc(Br)ccc2O)cn(-c2cc(Cl)cc(Cl)c2)c1=O [TCMDC-125187],-21.05%
7,CNCc1cccc2[nH]c(-c3csc(Cc4cc(Cl)ccc4OCC(C)C)n3)nc12 [TCMDC-132172],92.59%
8,Cc1cc(NC(=O)Nc2ccc(C(C)(C)C)cc2)c2ccccc2n1 [TCMDC-139981],63.23%
9,O=c1cc(NCCCN(Cc2cc3c(Cl)cc(Cl)cc3[nH]2)Cc2cc3c(Cl)cc(Cl)cc3[nH]2)[nH]c2ccccc12 [TCMDC-139849],1.838%
10,COc1cccc(CNc2ncc(-c3ccsc3)c(-c3nccs3)n2)c1 [TCMDC-125375],51.63%
11,O=C(Nc1ccc(S(=O)(=O)N2CCCCC2)cc1)c1cc(-c2ccccc2O)n[nH]1 [TCMDC-124310],-14.76%
12,N#Cc1ccc(NC(=O)Nc2ccc3c(c2)CCN(C2CCC2)CC3)cc1 [TCMDC-135861],25.77%
13,CCCNCc1ccc(-c2ccc(CN(Cc3cnc(C)cn3)C(=O)CC#N)cc2)nc1 [TCMDC-141527],78.38%
14,COc1c(C2CCN(CCCCNC(=O)c3cc(-c4ccc(Cl)cc4)[nH]c3C)CC2)ccc2c1CCCC2 [TCMDC-135270],45.24%
15,Cc1cnc(N2CCN(CCCN3CCCC3)CC2)nc1Oc1ccc(-n2ccnc2)cc1 [TCMDC-132207],28.92%
16,CC(CCCCCC(=O)Nc1ccc(CC(C)NCCc2cccc(Cl)c2)cc1)NCCc1cccc(Cl)c1 (stereo not drawn) [TCMDC-139800],109.3%
17,O=C(/C=C/c1ccc(Cl)c(Cl)c1)NCCCCCN1CCCN(C(=O)Nc2ccc(F)c(Cl)c2)CC1 [TCMDC-135755],-45.85%
18,Cn1cncc1C(=O)Nc1cccc(-c2csc(-c3nc4ccccc4[nH]3)c2)c1 [TCMDC-132396],-5.264%
19,O=C(/C=C/c1ccc(Cl)c(Cl)c1)NCCCCCN1CCC(NC(=S)Nc2cccc(Cl)c2)CC1 [TCMDC-135899],-1.091%
20,c1ccc(CN2CCN(CCCCNc3c4ccccc4nc4ccccc34)CC2)cc1 [TCMDC-138009],101.2%
21,COc1ccc(CC(=O)NC(CCN2CCC3(CC2)CN(S(C)(=O)=O)c2ccccc23)c2ccc(Cl)c(Cl)c2)cc1OC (stereo not drawn) [TCMDC-141764],25.44%
22,C=CCc1cccc(CN2CCC(c3cc(=O)[nH]c(-c4ccccn4)n3)CC2)c1O [TCMDC-124851],46.78%
23,COc1cc(F)c2ncc(Cl)c([C@H](O)CN3CCC(NCc4cc5c(cn4)OCCO5)CC3)c2c1 [TCMDC-135474],10.97%
